Assay outcomes (PubChem)
ROCK2 blocker: inhibitors of human ROCK2 kinase, primary screen, biochemical, high-throughput, luminescence; actives 0.35% (n = 60,000); inhibition, % at 6 µM; purified ROCK2, Kinase-Glo ATP depletion luminescence; Rho-associated protein kinase 2 (Homo sapiens), O75116;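 active means inhibition above the screen-wide mean inhibition plus 3 SD, cut at about 18% in these data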
DAT uptake mod: changed hDAT dopamine uptake under cocaine IC80, either direction, primary screen, cocaine antagonist project, cell-based, LLC-PK1 hDAT, [14C]-dopamine uptake, MLSMR | Sodium-dependent dopamine transporter (Homo sapiens), Q01959 | LLC-PK1 hDAT cells, [14C]-dopamine uptake with cocaine IC80; actives deviate in either direction | B-score at 10 µM | actives 1.3% (n = 110,000);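 active means Z score or B-score, a plate-position-corrected score, falls beyond the plate's 99.7% confidence bounds, in either direction; inactive means both scores lie inside the 99.7% bounds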
D1 allo mod: D1 CRE-luciferase signal change, two-sided – cell-based, HEK293 D1, dopamine EC30, D1 allosteric modulator project, primary screen. D(1A) dopamine receptor (Homo sapiens), P21728. actives 5.9% (n = 58,000). dopamine EC30 potentiation; actives deviate in either direction. AID 641, 2007. B-score at 10 µM;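 active means luminescence count or its row- and column-corrected plate score outside the 99.7% band of the plate's sample wells, on either side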
PKA kinase inh: inhibitors of human PKA kinase activity, primary screen, biochemical, ATP-depletion luminescence, Kemptide substrate; cAMP-dependent protein kinase catalytic subunit alpha (Homo sapiens), P17612; inhibition, % at 6 µM; actives 0.1% (n = 65,000); PKA Kemptide phosphorylation, Kinase-Glo ATP luminescence;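 active means inhibition above the screen-wide mean inhibition plus 3 SD, cut at about 21% in these data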
D1 PAM confirm: D1 receptor positive allosteric modulators, retest, confirmation, cell-based, HEK293 D1, CRE-luciferase, duplicate. actives 88% (n = 2,200). shares compounds with D1 allo mod. AID 642, 2007. dopamine EC30 potentiation; active compounds read high. luminescence at 10 µM;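 active means luminescence in either of two replicates above the same-plate mean plus 3 SD of the low-dose dopamine control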
D1 ag no DA: D1 receptor agonism without dopamine, confirmation, mechanism study for D1 allosteric modulator project, cell-based, HEK293 D1, CRE-luciferase, secondary assay 1 | shares compounds with D1 allo mod | AID 646, 2007 | luminescence, no dopamine; active compounds read high | actives 0.8% (n = 1,900) | luminescence at 10 µM; in the data active means luminescence above about 3900
Isoprot counter: counter-screen for D1 modulators: isoproterenol response in HEK293 cells. shares compounds with D1 allo mod. HEK293 D1 CRE-luciferase, isoproterenol EC30 counter-screen. calls only at 10 µM. actives 63% (n = 2,200). AID 647;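 active means luminescence in either replicate above plate mean of wells with a partly effective reference agonist dose plus 3 SD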;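 further: isoproterenol raises cAMP through native beta-adrenoceptor Gs so signal bypasses D1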
Hits are given with their value; – = inactive; · = no result shown; + = active, no number. Only a selection was taken, and hits are over-represented in it overall.

SMILES	ROCK2 blocker	DAT uptake mod	D1 allo mod	PKA kinase inh	D1 PAM confirm	D1 ag no DA	Isoprot counter
CN1CC(c2ccc(C#N)cc2)C2(COc3ccccc3C2=O)C12C(=O)Nc1ccccc12 (stereo not given)	·	–	·	·	·	·	·
CC(C)=CC(=O)Nc1ccccc1C(N)=O	–	–	–	–	·	·	·
O=C(C1=C[C@@H](C2CC2)C[C@@H](OCc2ccc(CO)cc2)O1)N1CCN(Cc2ccccc2)CC1	·	–	·	·	·	·	·
COc1ccc(S(=O)(=O)N2CCN(c3ccccn3)CC2)cc1OC	–	–	5.3	–	6880	·	–
CSc1nc(NC(C)(C)C)nc(N2CCOCC2)n1	·	–	15	–	15276	–	+
CC(=O)Nc1sc(NC(=O)c2ccc(Cl)cc2)nc1-c1cccs1	·	–	·	·	·	·	·
COc1cccc(-c2nnc(SCC(=O)Nc3cc(C)on3)o2)c1	–	–	5.7	–	6316	–	–
Cc1ccc(Sc2nc3c(c(=O)[nH]c(=O)n3C)n2CCc2ccccc2)cc1	·	–	·	·	·	·	·
COc1ccc(-c2noc(CCN3C(=O)c4ccccc4C3=O)n2)cc1OC	–	–	2.6	–	17536	–	–
CCc1nc(N2CCOCC2)c(C#N)c2c1COC(C)(C)C2	–	–	5.6	–	15288	·	+
CCOc1ccc(Nc2oc(-c3cccs3)nc2C#N)cc1	–	–	5.84	–	11044	–	+
Cc1cccc(Cc2c(C)nc3c(C(=O)NCc4ccco4)cnn3c2C)c1	–	–	3.9	–	8112	–	–
CCOC(=O)Nc1cc(C)ccc1OC	–	–	·	–	·	·	·
CCOC(=O)CCCSc1nc2sc(C)c(C)c2c(=O)[nH]1	–	–	2.9	–	6744	·	+
COc1ccc(C(=O)N2CCOCC2)cc1Br	–	–	–	–	·	·	·
COc1ccc(-c2noc(CSc3ccccc3)n2)cc1OC	–	–	9.4	–	8800	–	+
N#Cc1nc(-c2ccccc2Cl)oc1NCC1CCCO1 (stereo not given)	–	–	5.68	–	10656	–	+
CCN1CCN(Cc2nc(N)nc(Nc3ccc(C)c(C)c3)n2)CC1	–	–	–	–	·	·	·
Cc1cc(C(F)F)n2ncc(C(=O)N3CCC(C(N)=O)CC3)c2n1	·	–	·	·	·	·	·
COc1c2ccoc2c(OC)c2oc(=O)ccc12	·	–	·	·	·	·	·
COC(=O)c1ccccc1NC(=O)C1CCCC1	–	–	6.6	–	9916	–	+
CCOc1ccc2nc3c(cc2c1)CN(CCOC)C(=NCCOC)S3	·	–	·	·	·	·	·
COc1ccc(-c2nn3c(-c4ccco4)nnc3s2)cc1OC	–	–	16	–	18008	·	+
COc1cccc(-c2csc3nnc(SCC(=O)c4ccc(NC(C)=O)cc4)n23)c1	–	–	3	–	9644	–	+
COc1ccc(-c2ccc(SCC(=O)Nc3cc(C)on3)nn2)cc1OC	–	–	5.8	–	23296	–	+
CCNc1nc(CC)nc2c1oc1ccccc12	·	–	·	–	·	·	·
O=C(NCc1ccccc1)C1COc2ccccc2O1 (stereo not given)	·	–	·	·	·	·	·
COc1cc(-c2nn3c(Cc4ccccc4)nnc3s2)cc(OC)c1OC	–	–	4	–	9884	–	+
Clc1ccc2c(c1)C(c1cccs1)=NNC(c1cccnc1)=N2	·	–	·	·	·	·	·
